Pf growth 48h: Primary qHTS for delayed death inhibitors of the malarial parasite plastid, 48 hour incubation | AID 504832, 2011 | P. falciparum luciferase growth in erythrocytes, 48 h | Potency, µM (doses to about 28.7 µM), for the others: top-dose activity change, negative = inhibition, usual class: inhibitors | 5.9% of 310,000 active; note: potency is the fitted concentration of half-maximal effect; % is set by controls: 0 for no effect and ±100 for the full control effect
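Luciferase-expressing P. falciparum in infected erythrocytes (2% hematocrit, 0.1% parasitemia final) in RPMI 1640/0.5% Albumax were exposed to compound for 48 hours at 37 C, 5% CO2; growth read as luminescence.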
SARS PLpro yeast: qHTS of Yeast-based Assay for SARS-CoV PLP; Potency, µM (doses to about 32.9 µM), for the others: at the top dose activity, positive = growth rescue, hits mostly activators; S. cerevisiae expressing SARS-CoV PLpro, growth rescue; 0.19% of 330,000 active; calls by dose curve; note: potency is the fitted concentration of half-maximal effect; 0% is about no effect; nearly all actives have a fitted effect of over 55% in size
Pf growth 96h: Primary qHTS for delayed death inhibitors of the malarial parasite plastid, 96 hour incubation; P. falciparum luciferase reporter growth, 96 h; Potency, µM (highest dose often 28.7 µM), for the others: top-dose activity change, negative = inhibition, usual class: inhibitors; 6.9% of 320,000 active; note: potency is the fitted concentration of half-maximal effect; % is set by controls: 0 for no effect and ±100 for the full control effect
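Compounds incubated with erythrocytes infected by luciferase-expressing P. falciparum (2% hematocrit, 0.05% parasitemia final) for 96 hours, 37 C in 5% CO2. Growth inhibition scored as decreased luciferase luminescence.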
Shiga inhibitor: A qHTS for Small Molecule Inhibitors of Shiga Toxin; Vero cells, Shiga toxin protein synthesis inhibition reporter; inhibition, % at 38.7 µM; 9.2% of 290,000 active; in the data active = inhibition mostly above about 28%, no sharp cut-off; inactive = mostly below about 43%; note: 0% is about no effect
NS1 function inh: qHTS Assay for Inhibitors of Influenza NS1 Protein Function; 0.4% of 270,000 active; Potency, µM (top dose mostly 46.1 µM), inactives show at the highest dose activity, positive = more growth; calls by dose curve; note: potency is the fitted concentration of half-maximal effect; actives are rising curves; nearly all actives have a fitted effect of over 50% in size
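Recovery from NS1-induced slow growth read by OD600 in budding yeast switched to galactose assay medium (pH 6.0, -URA) at 1:100 dilution. Compound 23 nl per well; the matching strain lacking NS1 serves as control.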
CHX counter: Cycloheximide Counterscreen for Small Molecule Inhibitors of Shiga Toxin | cell reporter, cycloheximide protein synthesis inhibition counterscreen | max response, % | 12% of 300,000 active | AID 2314, 2010; in the data active = max response mostly above about 13%, no sharp cut-off; inactive = mostly below about 14%; note: read at 38.3 µM for the half of the compounds with a filed dose; 0% is about no effect
* hit, by the source's call; i = inactive; u = inconclusive; x = no result shown; + = active, no number; [ ] = another dose, or the depositor's remark. Shown are actives, neighbours in structure and some others; about 21% of the full set was active somewhere. Unless noted, calls come from the whole dose curve; as a rule, active = well fitted inhibition curve with a large enough effect; inconclusive = small, poorly fitted or top-dose-only effect, or another doubt; inactive = no such curve, though single readings can be large or run the other way.

SMILES	Pf growth 48h	SARS PLpro yeast	Pf growth 96h	Shiga inhibitor	NS1 function inh	CHX counter
Cc1ccsc1/C=N/NC(=O)Nc1ccccc1	460.9%	-1.9%	3.8%	57.2*	x	30.8*
CNC(=O)c1ccccc1-c1cn(C)c2ccccc2c1=O	i	-2.0%	0.0%	21.5	x	-7.7
O=C(c1ccco1)N1CCN(c2nc(C(F)(F)F)nc3c2nnn3Cc2ccccc2)CC1	9.28µM*	-23.6%	x	17.2	u	5.2
CC1C(=O)N2CCCc3cc(NC(=O)C(=O)NCc4ccc5c(c4)OCO5)cc1c32 (configuration not stated)	8.28µM*	1.0%	7.38µM*	x	x	x
N#C/C(=C\c1c[nH]c2ccccc12)C(=O)NC1CC1	166.3%	-17.4%	12.3%	36.3*	-17.1%	56.3*
CC(C)(C)N1C(=O)c2ccc(C(=O)Nc3ccc(C(=O)O)cc3)cc2C1=O	-1.8%	0.4%	9.28µM*	-9.7	7.2%	-4.1
CC1=NNC(=O)/C1=C\c1cn(-c2ccccc2)nc1-c1ccc(F)cc1	5.22µM*	-5.1%	53.5%	21.6	-2.1%	1.1
O=C(Nc1cccc(S(=O)(=O)N2CCCC2)c1)c1cc(=O)[nH]c2ccccc12	u	3.5%	-9.9%	x	x	x
CCN(CC)CCCN1C=C2C(=O)C(C)(OC(=O)C3CCCC3)C(=O)C=C2C=C1c1ccsc1 (configuration not stated)	10.4µM*	1.0%	u	21.2	6.8%	-2.6
Cc1ccc(F)cc1NC(=O)/C=C/c1ccc(S(=O)(=O)N2CCOCC2)cc1	x	-8.4%	x	x	x	x
CCCCCc1nc(-c2nonc2N)no1	7.3%	-30.5%	149.8%	-3.9	-10.9%	-0.6
C/C(=N\NC(=O)c1ccccc1F)c1cccc(NC(=O)c2ccccc2)c1	26.6%	1.7%	3.7%	52.0*	7.3%	24.3*
CC(C)(C)NC(=S)NCc1cccnc1	33.4%	6.0%	125.7%	3.8	0.0%	1.2
CC(C)(C)C1CCC(=NNC(=O)CN(c2ccccc2)S(=O)(=O)c2ccccc2[N+](=O)[O-])CC1 (configuration not stated)	-16.5%	-5.5%	11.0%	25.1	u	9.2
CC1CCCCC1NC(=O)/C(C#N)=C/c1ccccc1F (configuration not stated)	u	-87.8%	11.7µM*	11.4	-48.3%	9.5
O=C(Cn1cnc([N+](=O)[O-])n1)N/N=C/c1ccccc1O	u	1.9%	u	-6.4	-2.5%	-2.8
N#Cc1ccc(C(=O)NCC(c2ccco2)N2CCCCC2)cc1 (configuration not stated)	x	3.2%	10.4µM*	6.5	1.0%	-1.8
Cc1[nH]c2ccccc2c1N=Nc1c(C)n(C)n(-c2ccccc2)c1=O	118.3%	0.9%	u	2.2	x	10.4
FC(F)(F)c1ccc(CN2C[C@@H]3C(c4ccc(C(F)(F)F)cc4)C4(c5cccnc5)CC3(C4)[C@H]2c2ccccc2)cc1 (some centres not stated)	2.08µM*	0.8%	2.08µM*	2.6	4.2%	-2.9
COc1ccc(Nc2nc(N)c(C(=O)c3ccc(OC)cc3)s2)cc1	u	-1.0%	233.0%	6.9	1.8%	7.4
CCCN(CCC)Cc1c(C(=O)N/N=C/c2ccc(Br)cc2)nnn1-c1nonc1N	-8.7%	4.4%	3.0%	-22.3	-17.5%	-2.1
CN(C)C(=S)Nc1ccc(Cc2ccncc2)cc1	-4.1%	-0.6%	254.1%	-16.9	-5.4%	5.0
CC1CN(C(=S)SCC(=O)c2ccc([N+](=O)[O-])cc2)CC(C)O1 (configuration not stated)	u	-3.6%	47.6%	13.9	1.3%	-3.2
O=C(Cc1ccccc1)N/N=C/c1ccccc1F	43.5%	-4.0%	-9.6%	57.9*	0.8%	-2.2
COc1cccc(Nc2nc(-c3ccc4c(c3)OCCO4)cs2)c1	92.8%	-8.9%	418.1%	103.3*	6.8%	53.4*
SMILES	Pf growth 48h	SARS PLpro yeast	Pf growth 96h	Shiga inhibitor	NS1 function inh	CHX counter
CCCN1CCN(C(=S)Nc2ccccc2C(F)(F)F)CC1	0.5%	-28.5%	u	-6.1	-5.0%	-2.2
Cc1cc(O)c(NC(=O)c2cccc([N+](=O)[O-])c2)cc1C	-3.2%	0.3%	48.4%	46.6*	3.2%	22.0*
CCc1cccc(NC2c3ccccc3C(=O)N2c2cccnc2)c1 (configuration not stated)	u	3.1%	56.9%	-1.6	-33.4%	-4.0
O=C(CCc1ccccc1)NCc1ccncc1	9.6%	-2.0%	3.7µM*	-4.7	8.8%	-2.4
COc1ccc(CCC(=O)N2CCN(c3ccc([N+](=O)[O-])cc3)CC2)cc1OC	0.0%	0.3%	u	-2.5	-4.1%	1.2
COCCc1ncc(CN2CCCCC2C(=O)Nc2ccc(Oc3ccccc3)nc2)cn1 (configuration not stated)	-16.1%	13.6%	-21.5%	-10.2	4.5%	-1.8
CC(C)(C)c1ccc(N=C2SCC(=O)N2Cc2cccs2)cc1	u	-4.1%	-31.6%	49.7*	-0.7%	46.9*
COc1ccc(CCNC(=O)COc2ccc(C)nc2[N+](=O)[O-])cc1OC	2.3%	-1.2%	-3.1%	-10.0	x	-2.4
CCN(CCn1cccn1)C(=O)c1ccc(OC2CCN(C(=O)COC)CC2)cc1	2.8%	-6.0%	u	32.7	5.7%	21.5*
CCOC(=O)N1CCN(C(=O)c2ccc(CNS(=O)(=O)c3ccc(OC)cc3)cc2)CC1	-18.9%	1.3%	-16.7%	-14.8	-7.2%	-5.4
CNS(=O)(=O)c1cc(C(=O)NCc2ccco2)ccc1Cl	-20.1%	-0.7%	x	-3.0	-2.4%	-1.7
Cc1ccc(-c2csc(NC(=O)CSc3ncn(-c4ccccc4)n3)n2)cc1	8.7%	u	u	40.3	-9.3%	3.1
C=CCN(c1ccccc1)S(=O)(=O)c1cccc(C(=O)NCC(c2ccc(F)cc2)N2CCOCC2)c1 (configuration not stated)	13.1µM*	-2.7%	u	x	x	x
O=C(Nc1cccc(Cl)c1)OCc1cncs1	55.7%	-13.9%	113.9%	28.8	-12.8%	1.2
O=C(c1ccco1)n1nc(-c2ccccc2)nc1NCc1ccco1	27.5%	1.4%	0.3%	14.3	-9.5%	7.1

Screens (PubChem)
